Screening results as filed in PubChem.
This is a sample that favours compounds with a hit; in the whole collection about 7.3% have one here.
SMN2 splice enh: increases expression of the SMN2 splice variant | HEK293 SMN2-luciferase splicing reporter, luminescence, 30-36 h | Potency, µM (highest dose often 46.1 µM), actives largely listed as activators | 2.8% of 210,000 active; also: nearly all actives have a fitted effect of over 55% in size
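HEK293 cells carry an SMN2 […]–luciferase reporter in which exon 7 inclusion puts luciferase in frame. Cells were plated 10-12 h before compound addition, then incubated 30-36 h at 37C. ONE-Glo luminescence was read; sodium butyrate at 4.5 mM final served as control.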
Rab9 prom act: activates the Rab9 promoter; Huh7 Rab9 promoter-luciferase reporter, luminescence, 24 h; Potency, µM (highest dose often 9.22 µM), hits mostly activators; 2.8% of 320,000 active; AID 485297; also: nearly all actives have a fitted effect of over 60% in size
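Luminescence from Amplite-detected luciferase (10 minutes, ambient) reports Rab9 promoter activation. Before that, stable Rab9-luciferase Huh7 cells (1500/well, reduced-serum OP-MEM I plus 10% FBS) were exposed to compound for 24 hours at 37C.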
FLuc counter: firefly luciferase modulation, counter-screen for miR-21 project; P08659; purified FLuc, Km substrates, luminescence inhibition; 6.9% of 360,000 active; Potency, µM (series often up to 57.5 µM), most hits filed as inhibitors; AID 588342; also: nearly all actives have a fitted effect of over 55% in size
Target sequence (P08659 whole entry, looked up): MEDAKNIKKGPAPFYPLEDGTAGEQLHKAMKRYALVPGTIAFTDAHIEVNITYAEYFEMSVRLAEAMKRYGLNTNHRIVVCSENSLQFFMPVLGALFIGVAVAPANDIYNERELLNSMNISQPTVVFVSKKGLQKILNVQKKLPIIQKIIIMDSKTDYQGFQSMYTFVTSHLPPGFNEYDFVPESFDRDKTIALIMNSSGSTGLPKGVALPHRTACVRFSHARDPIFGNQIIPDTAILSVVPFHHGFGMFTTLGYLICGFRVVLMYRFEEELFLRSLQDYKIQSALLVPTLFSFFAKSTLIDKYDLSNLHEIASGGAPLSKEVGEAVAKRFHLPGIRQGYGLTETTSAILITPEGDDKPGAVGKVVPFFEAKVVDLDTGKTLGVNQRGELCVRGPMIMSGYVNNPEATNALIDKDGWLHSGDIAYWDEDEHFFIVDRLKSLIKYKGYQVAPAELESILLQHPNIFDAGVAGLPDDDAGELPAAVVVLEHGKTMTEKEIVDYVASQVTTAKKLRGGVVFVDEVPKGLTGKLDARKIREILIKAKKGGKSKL
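Biochemical qHTS of compounds, final roughly 60 µM downward over six points, against 10 nM purified firefly luciferase using Km concentrations of substrates (10 uM D-luciferin, 10 uM ATP) in Tris acetate pH 7.5 buffer; luminescence output.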
NPC1 promoter act: activates the NPC1 promoter; AID 485313; Potency, µM (highest dose often 9.22 µM), actives largely listed as activators; 2.4% of 320,000 active; Huh7 NPC1 promoter luciferase reporter, 24 h; also: nearly all actives have a fitted effect of over 60% in size
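Luminescence read-out of NPC1 promoter-driven luciferase in stably transfected Huh7 cells; compounds delivered in DMSO and left 24 h at 37C, 5% CO2, qHTS titration format.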
ELG1 genotox: induces genotoxicity in HEK293T cells with luciferase-tagged ELG1; HEK293T ELG1-luciferase reporter, luminescence, 16 h; Potency, µM (series often up to 46 µM), usual class: activators; 1.3% of 330,000 active; AID 504466; also: nearly all actives have a fitted effect of over 60% in size
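Screening used a luciferase reporter fused to human ELG1 in HEK293T cells. Luminescence was read on a CCD plate imager after 16 hr exposure and 30 min ONE-Glo incubation.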
uPA generation: inhibitors of cell surface uPA generation; cell surface uPA generation assay, qHTS; Potency, µM (top dose mostly 38.3 µM), hits mostly inhibitors; 0.31% of 330,000 active; AID 540303; active = well fitted inhibition curve with a large enough effect; inconclusive = small, poorly fitted or top-dose-only effect; inactive = no such curve, though single readings can be large or run the other way; tested in mouse RAW 264.7 cells; also: nearly all actives have a fitted effect of over 55% in size
Hits are given with their value; 0 = inactive; ? = inconclusive; - = no result given; [ ] = another dose, or the depositor's remark. Unless noted, calls follow the shape of the dose curve; as a rule, active = well fitted curve in the direction sought with a large enough effect; inconclusive = small, poorly fitted or top-dose-only effect, or another doubt; inactive = no such curve, though single readings can be large; an effect the other way counts as inactive or inconclusive.

SMILES	SMN2 splice enh	Rab9 prom act	FLuc counter	NPC1 promoter act	ELG1 genotox	uPA generation
CC(Oc1ccc(Cl)cc1Cl)C(=O)Nc1cccc(O)c1 (configuration not stated)	0	0	16.9µM	0	0	0
Nc1c(C(=O)N2CCOCC2)sc2nc3c(cc12)CCC3	11µM	0.89µM	7.6µM	1.3µM	2.9µM	0
COc1ccc(-c2cc(C(F)(F)F)nc(SCC(=O)N3CCCCC3)n2)cc1OC	0	-	0	-	-	-
Cc1cccn2c(=O)c3cc(C(=O)NCc4ccccc4Cl)sc3nc12	0	-	0	-	-	-
O=C(Nc1nc2ccc([N+](=O)[O-])cc2s1)C1CCCO1 (configuration not stated)	?	2.2µM	15µM	?	?	0
Brc1ccc(OCc2nc3ccccc3[nH]2)cc1	-	2.5µM	2.4µM	3.2µM	?	?
O=C(CNC(=O)c1cccs1)OCC(=O)c1ccc(Cl)cc1	-	0	0	0	0	0
CCOC(=O)CC1=NN(c2ccccc2)C(=O)/C1=C\c1ccc(N(C)C)cc1	0[1.84 µM]	0	11µM	0	0	0
N=C1N=C(N)c2cc3ccccc3cc21	0	-	-	-	-	-
CN(C)c1ccc(NC(=O)Nc2csc3ccccc23)cc1	-	?	2.7µM	0	?	0
NC(=O)c1c(NC(=O)C2CCCO2)sc2c1CCCCC2 (configuration not stated)	?	?	16.9µM	0	?	0
Cc1cccc(C(=O)Nc2nnc(SCC(=O)Nc3ccc4c(c3)oc3ccccc34)s2)c1	0	0	?	0	0	0
O=C(CN1CCN(C(c2ccccc2)c2ccccc2)CC1)Nc1ccc(N2CCOCC2)cc1	13µM	0	0	0	0	0
O=[N+]([O-])c1cc(Cl)ccc1NCCNS(=O)(=O)c1ccccc1	0	0	27µM	0	0	0
Clc1ccsc1-c1ccc2ccccc2n1	?	?	11µM	?	?	0
CCOc1ccc(Br)cc1C(=O)N/N=C/c1c[nH]c2ccccc12	-	0	0	0	0	?
Nc1ncc(Br)cc1N=Cc1ccccc1	13µM	3.5µM	3.4µM	0	?	0
O=C(NC(=S)Nc1nc2c(s1)CCCC2)c1ccc(C(=O)c2ccccc2)cc1	0	0	0	0	0	0
COCCCNC(=O)CCCn1c(=O)c2ccccc2n(CC(=O)Nc2ccc(C)cc2Cl)c1=O	0	-	0	-	-	-
Cc1cnc(C(=O)Nc2ccccc2F)cn1	?	0[1.84 µM]	24µM	3.5µM	16µM	0
O=S(=O)(c1cccs1)N1CCCc2cccc(O)c21	0	3.5µM	19µM	0	0	0
Cc1cc(NC(=O)C2CCCCC2)ncc1NC(=O)c1ccccn1	0	0	0	0	0	0
Cc1ccc(CSCCNC(=O)C2CCN(S(=O)(=O)Cc3ccccc3)CC2)cc1	-	-	0	-	-	-
COc1ccc2oc(=O)c(C(=O)Nc3cccc(C)c3)cc2c1	-	1.6µM	3µM	4µM	8.2µM	0
O=C(/C=C/c1ccc(F)cc1)NC(=S)NNC(=O)c1cnccn1	-	0	?	0	0	0
SMILES	SMN2 splice enh	Rab9 prom act	FLuc counter	NPC1 promoter act	ELG1 genotox	uPA generation
Cc1nc2sc(C(=O)Nc3ccccc3)c(N)c2c(C)c1[N+](=O)[O-]	?	4.47µM	?	3.16µM	7.3µM	0
COc1ccccc1CNC(=O)CCn1c(=O)c2cccn2c2cccnc21	-	-	0	-	-	-
COc1ccccc1C(=O)Nc1nc(-c2cccs2)c(NC(C)=O)s1	?	?	0.76µM	0	9.2µM	0
O=C(CN1CCCc2ccccc21)N1CCc2ccccc21	-	0	0	0	0	0
COc1ccc(OCc2cccc(C(=O)NN)c2)cc1	3.2µM	0.089µM	6µM	0.089µM	?	0
N#Cc1cccc(NC(=O)C2CCN(S(=O)(=O)c3ccc4[nH]c(=O)ccc4c3)CC2)c1	-	-	0	-	-	-
CCOC(=O)c1ccc(NC(=O)CN(c2ccc(C)cc2)S(=O)(=O)c2c(C)noc2C)cc1	0	-	0	-	-	-
CCc1cc2c(NCc3ccco3)ncnc2s1	0	0	0	0	0	0
COc1ccc2[nH]c(-c3ccccc3)cc2c1	-	0.89µM	6µM	1.6µM	?	0
O=[N+]([O-])c1nn(-c2ccc3c(c2)OCCO3)n(O)c1=NCc1ccccc1Cl	13µM	?	6µM	?	?	0
Cc1occc1C(=O)NNC(=O)c1ccc(Br)o1	0	0	0	0	0	0
